A short description of assay [1]: qHTS assay to identify small molecule agonists of H2AX - cell viability counter screen (AID 1224847; calls by dose curve; note: nearly all actives have a fitted effect of over 30% in size; note: potency is the fitted concentration of half-maximal effect). An outline of the steps: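 Viability of CHO-K1 (wild type) cells after 3 hr compound exposure was measured by CellTiter-Glo luminescence.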
(In general: qHTS replaces the single test concentration by a dilution series.)

Assay [2] is described as follows: qHTS assay to identify small molecule antagonists of the estrogen related receptor (ERR) signaling pathway from Tox21 library (AID 1224848). Note: nearly all actives have a fitted effect of over 50% in size. Note: potency is the fitted concentration of half-maximal effect. An outline of the steps:
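Cells: ERR line, 2,000/well; 6 h preincubation 37 C/5% CO2. Cpd in DMSO via pin tool; 18 h, 37 C. ONE-Glo, 30 min RT, luminescence.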

The nature of assay [3]: qHTS assay to identify small molecule agonists of the estrogen related receptor (ERR) signaling pathway from Tox21 library (AID 1224849; calls by dose curve; note: nearly all actives have a fitted effect of over 15% in size). Conditions: ERR reporter cell line, ONE-Glo luciferase, 18 h. A digest of the protocol:
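Agonist signal is luciferase luminescence from an ERR reporter cell line treated 18 h at 37 C with DMSO-dissolved compounds, read 30 min after ONE-Glo addition at room temperature.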

The nature of assay [4]: qHTS RealTime-Glo MT Cell Viability Assay in HepG2 cells - 24 hour (AID 1224867). Note: nearly all actives have a fitted effect of over 50% in size. Note: potency is the fitted concentration of half-maximal effect. A digest of the protocol:
(§1)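 Cells + NanoLuc/prosubstrate dispensed (600 cells/well) → 5 h at 37 C/5% CO2 → compounds in DMSO transferred → 40 h incubation at 37 C, luminescence read at 0, 8, 16, 24, 32, 40 h.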

Assay [5] is described as follows: qHTS RealTime-Glo MT Cell Viability Assay in HEK293 cells - 32 hour (AID 1224868). Note: nearly all actives have a fitted effect of over 50% in size. Note: potency is the fitted concentration of half-maximal effect. A digest of the protocol: (§2)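 Tox21 10K qHTS, HEK293, 600 cells/well, RealTime-Glo reagent co-dispensed with cells; 5 h preincubation, compound by pintool, 37 C, luminescence at 0–40 h.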
Assay [6] in a line: A CellTox Green Cytotoxicity Assay to monitor cytotoxicity in HEK293 cells - 40 hour (AID 1224871). Note: nearly all actives have a fitted effect of over 45% in size. Note: potency is the fitted concentration of half-maximal effect. An outline of the steps:
(§3)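 Cytotoxicity was tracked continuously in HEK293 cells by a DNA-binding dye excluded from viable cells. Compounds were transferred in DMSO 5 h after seeding; fluorescence was recorded at intervals up to 40 h.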

A short description of assay [7]: qHTS RealTime-Glo MT Cell Viability Assay in HEK293 cells - 16 hour (AID 1224872). Note: nearly all actives have a fitted effect of over 50% in size. Note: potency is the fitted concentration of half-maximal effect. An outline of the steps: as §2
Assay [8] can be described thus: qHTS RealTime-Glo MT Cell Viability Assay in HepG2 cells - 8 hour (AID 1224873). Note: nearly all actives have a fitted effect of over 55% in size. Note: potency is the fitted concentration of half-maximal effect. An outline of the steps:
(§4)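 HepG2 cells mixed with RealTime-Glo MT reagents (NanoLuc plus cell-permeant prosubstrate) were seeded at 600 cells/well, incubated 5 h at 37 C/5% CO2, then pinned with compounds in DMSO; nonlytic luminescence tracked viability during 40 h treatment.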

Assay [9] can be described thus: qHTS RealTime-Glo MT Cell Viability Assay in HEK293 cells - 40 hour (AID 1224874). Note: nearly all actives have a fitted effect of over 50% in size. Note: potency is the fitted concentration of half-maximal effect. Conditions: RealTime-Glo luminescence; max response: stronger effect = lower value. A digest of the protocol: (§5)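 Nonlytic bioluminescent viability monitoring. HEK293 at 600 cells/well with reagent; 5 h settle; compound transfer by pintool; plates held at 37 C and read at set time points.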
Assay [10] can be described thus: A CellTox Green Cytotoxicity Assay to monitor cytotoxicity in HEK293 cells - 24 hour (AID 1224875). Note: nearly all actives have a fitted effect of over 45% in size. Note: potency is the fitted concentration of half-maximal effect. A digest of the protocol: as §3
Assay [11] can be described thus: A CellTox Green Cytotoxicity Assay to monitor cytotoxicity in HepG2 cells - 16 hour (AID 1224876). Note: nearly all actives have a fitted effect of over 45% in size. Note: potency is the fitted concentration of half-maximal effect. A digest of the protocol: (§6)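 Real-time, homogeneous cytotoxicity readout: dead-cell DNA staining by CellTox Green in HepG2 monolayers, fluorescence measured at timed intervals up to 40 h of continuous compound exposure.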
Assay [12] is described as follows: qHTS RealTime-Glo MT Cell Viability Assay in HepG2 cells - 32 hour (AID 1224877). Note: nearly all actives have a fitted effect of over 55% in size. Note: potency is the fitted concentration of half-maximal effect. An outline of the steps: as §1
Assay [13] is described as follows: A CellTox Green Cytotoxicity Assay to monitor cytotoxicity in HepG2 cells - 24 hour (AID 1224878). Note: nearly all actives have a fitted effect of over 45% in size. Note: potency is the fitted concentration of half-maximal effect. An outline of the steps: as §6
The nature of assay [14]: qHTS RealTime-Glo MT Cell Viability Assay in HEK293 cells - 0 hour (AID 1224880). A digest of the protocol: as §5
Assay [15] in a line: A CellTox Green Cytotoxicity Assay to monitor cytotoxicity in HEK293 cells - 32 hour (AID 1224881). Note: nearly all actives have a fitted effect of over 40% in size. Note: potency is the fitted concentration of half-maximal effect. An outline of the steps:
as §3

Assay [16] can be described thus: qHTS assay to identify small molecule agonists of the hypoxia (HIF-1) signaling pathway (AID 1224846; active = well fitted activation curve with a large enough effect in the signal ratio in the repeat runs, not every such curve was filed as active; the % refers to the signal ratio). A digest of the protocol:
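Steps: seed ME-180 HRE-bla cells (2,000/well, 0.5% dialyzed FBS); incubate 5 hrs at 37C; pin-transfer compounds or DMSO; incubate 17 hrs; add LiveBLAzer B/G substrate CCF4-AM; measure reporter activation by FRET.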

Assay [17] is described as follows: A CellTox Green Cytotoxicity Assay to monitor cytotoxicity in HEK293 cells - 0 hour (AID 1224869). Note: nearly all actives have a fitted effect of over 50% in size. A digest of the protocol:
as §3

Assay [18] in a line: qHTS RealTime-Glo MT Cell Viability Assay in HepG2 cells - 40 hour (AID 1224870). Note: nearly all actives have a fitted effect of over 50% in size. Note: potency is the fitted concentration of half-maximal effect. A digest of the protocol: as §4
The nature of assay [19]: A CellTox Green Cytotoxicity Assay to monitor cytotoxicity in HepG2 cells - 0 hour (AID 1224882). Note: nearly all actives have a fitted effect of over 35% in size. An outline of the steps:
as §6

The nature of assay [20]: A CellTox Green Cytotoxicity Assay to monitor cytotoxicity in HepG2 cells - 40 hour (AID 1224879). Note: nearly all actives have a fitted effect of over 40% in size. Note: potency is the fitted concentration of half-maximal effect. An outline of the steps:
as §6

The mark [21] stands for this setting: at 92.4 µM (top of the series) unless noted.

Where “and” joins values, the source holds several entries; their conditions need not be identical. Equal values may be shown once. Results filed as inconclusive are left out. More than one record can exist for a structure, and the calls need not agree. Calls of active or inactive are those of the source. Unless noted, calls come from the whole dose curve; as a rule, active = well fitted curve in the direction sought with a large enough effect in the repeat runs; inconclusive = weak or mixed curves; inactive = no such curve, though single readings can be large; an effect the other way counts as inactive or inconclusive.
% is set by controls: 0 for no effect and ±100 for the full control effect.

Turning to `ClC1=C(Cl)[C@]2(Cl)[C@@H]3[C@@H]4C[C@@H]([C@H]5O[C@@H]45)[C@@H]3[C@@]1(Cl)C2(Cl)Cl`, the Potency in assay [1] was 50.5 µM (active); in [2], 43.3 µM (active); in assay [4], 43.6 µM (active); in [5], 21.9 µM (active); in assay [6], 51.9 µM (active); in assay [7], 21.9 µM (active). For the same molecule, the Potency in assay [8] is 43.6 µM (active); in assay [9], 44.9 µM (active); in assay [10], 49 µM (active); in assay [11], 54.9 µM (active); in assay [12], 49 µM (active); in [13], 49 µM (active). The Potency in assay [15] is 43.6 µM (active). Moreover, in [3] (setting [21]), the activity change, positive = activation was -52.1% (inactive). For the same molecule, in assay [14], the Potency entry is “inactive”.
As for `CCN(CC)c1c([N+](=O)[O-])cc(C(F)(F)F)c(N)c1[N+](=O)[O-]`, the outcome in assay [16] was inactive. Also, the Potency in assay [1] was 113 µM (active); in assay [5], 19.5 µM (active); in [7], 12.3 µM (active); in [9] it was 21.9 µM (active). The Potency entry in assay [17], in assay [18], in [10], in [14] and in assay [19] was “inactive” in each case.
On to `CC(=O)c1cc(C(C)(C)C)cc2c1CCC2(C)C`, for which the call in assay [16] was inactive. Moreover, the Potency entry in assay [2], in [4], in assay [5], in [17], in assay [18] and in assay [8] was “inactive” in each case. Further, the Potency result in [12], in assay [14] and in assay [19] was “inactive” in each case. Further, the activity change, positive = activation in [3] (setting [21]) is -2.02% (inactive). Besides, the Potency in [6] and in [10] was 38.9 µM (active) throughout. Also, the max response in assay [9] was -21.2% (inactive).
Regarding `Clc1ccc(CO/N=C(\Cn2ccnc2)c2ccc(Cl)cc2Cl)c(Cl)c1`, the Potency was 49.2 µM (active) in assay [1]; 18.8 µM (active) in assay [2]; 23.9 µM (active) in assay [4]; 21.3 µM (active) in assay [5]; 21.3 µM (active) in assay [7]; 21.3 µM (active) in [9]. In assay [20], the Potency is 26.8 µM (active). The activity change, positive = activation in assay [3] (setting [21]) was -54.4% [at 42.5 µM] (inactive). Further, the Potency result in [17], in [6], in [10], in assay [14], in assay [15] and in [19] was “inactive” each time.
As to `O=c1[nH]c2ccccc2n1C1CCN(CCCC(c2ccc(F)cc2)c2ccc(F)cc2)CC1`, the Potency in assay [1] was 45 µM (active); in assay [2], 10.9 µM (active) and 13.3 µM (active); in assay [4], 43.6 µM (active) and inactive; in assay [5], 17.4 µM (active) and 16.9 µM (active); in [18], 30.9 µM (active) and inactive; in assay [6], 49 µM (active) and inactive. For the same molecule, the Potency was 13.8 µM (active) and 19 µM (active) in assay [7]; 43.6 µM (active) and inactive in assay [8]; 17.4 µM (active) and 16.9 µM (active) in assay [9]; 49 µM (active) and inactive in assay [11]; 34.7 µM (active) and inactive in assay [12]; 43.6 µM (active) and inactive in assay [13]. In addition, the activity change, positive = activation is -52.6% (inactive) in assay [3] (at 42.5 µM (top of the series)) and -79.9% (inactive) in [3] (at 92.4 µM (top of the series)). In addition, the Potency result in assay [17], in [10], in [14] and in [19] was “inactive” throughout.
In the case of `Clc1ccc(C(c2ccc(Cl)cc2)C(Cl)(Cl)Cl)cc1`, the Potency was 101 µM (active) and 89.8 µM (active) in [1]; 54.9 µM (active) and 61.1 µM (active) in [2]; 39.2 µM (active) in [5]; 55.3 µM (active) and inactive in [6]; 39.2 µM (active) in assay [7]; 39.2 µM (active) in [9]. Further, the Potency entry in assay [20] is “inactive and 54.9 µM (active)”; in [15] it was 55.3 µM (active) and inactive. The activity change, positive = activation in assay [3] (at 42.5 µM (top of the series)) is -17.1% (inactive); in [3] (at 92.4 µM (top of the series)), -47.6% (inactive) and -41.9% (inactive). The Potency result in [4], in [17], in assay [18], in assay [8], in assay [11] and in assay [13] was “inactive” throughout. In addition, the Potency entry in assay [14] and in [19] was “inactive” each time.
For the molecule `Oc1ccc2ccc3cccc4ccc1c2c34`, the molecule was classed as inactive in assay [16]. For the same molecule, the Potency in assay [5] was 15.5 µM (active); in [7] it was 15.5 µM (active); in [8] it was 43.6 µM (active); in [9], 13.8 µM (active). The Potency result in [17] and in assay [19] was “inactive” in each case.
With `CCCN(CCC)CCc1c[nH]c2ccccc12`, in [16], the result was inactive. The Potency entry in [4], in assay [5], in assay [18], in [6], in assay [7] and in [8] was “inactive” each time. The Potency result in [10], in assay [11], in assay [12], in assay [13], in assay [14] and in assay [15] was “inactive” throughout. The Potency entry in assay [19] was “inactive”. Moreover, the max response in [9] was -15.2% (inactive).
For the molecule `COc1cccc2c1C(=O)c1c(O)c3c(c(O)c1C2=O)C[C@@](O)(C(=O)CO)CC3OC1CC(N2CCOC(OC)C2)C(O)C(C)O1` (stereo partly specified), the Potency entry in assay [1], in assay [2], in [17], in assay [6], in assay [10] and in assay [14] was “inactive” in each case. The Potency result in assay [15] and in [19] was “inactive” in each case. In addition, the activity change, positive = activation in assay [3] (setting [21]) was -10.4% [at 42.5 µM] (inactive). The Potency in [4] was 1.9 µM (active); in assay [5], 0.0301 µM (active); in assay [18], 33.8 nM (active); in assay [11], 23.9 µM (active); in assay [12] it was 0.0425 µM (active); in [20], 0.0425 µM (active).
`C[C@@H]1O[C@@H](O[C@@H]2C=C3CC[C@@H]4[C@H](CC[C@]5(C)[C@@H](c6ccc(=O)oc6)CC[C@]45O)[C@@]3(C)CC2)[C@H](O)[C@H](O)[C@H]1O`: the molecule was classed as inactive in [16]. In addition, the Potency is 0.0335 µM (active) in assay [2], 0.0213 µM (active) in assay [5] and 0.019 µM (active) in [9]. Also, in [3] (setting [21]), the activity change, positive = activation is -58.9% [at 42.5 µM] (inactive). In addition, the Potency result in [4], in assay [17], in [18], in assay [6], in assay [8] and in assay [10] was “inactive” each time. Besides, the Potency result in [11], in assay [12], in [13], in assay [20], in assay [14] and in assay [15] was “inactive” each time. Moreover, the Potency entry in assay [19] is “inactive”.
Take `O=C/C(Cl)=C(/Cl)C(=O)O`: the Potency entry in assay [1], in assay [2], in [4], in assay [17], in assay [18] and in assay [6] was “inactive” in each case. Further, the Potency entry in assay [7], in assay [8], in assay [10], in assay [12], in [13] and in [14] was “inactive” in each case. In addition, the Potency entry in assay [15] and in [19] was “inactive” each time. In [3] (setting [21]), the activity change, positive = activation is -23.8% (inactive) and 0.311% (inactive). For the same molecule, in assay [9], the max response was 20.3% (inactive). Moreover, in assay [20], the Potency was 48.9 µM (active).
